Rows were chosen to be rich in hits. Some 3.8% of all compounds tested hit in one or more screens of this group.
VDR inh: blocks the human vitamin D receptor; P11473; VDR-SRC2-3 peptide fluorescence polarization, 2 h; Potency, µM, for the others: max response, negative = inhibition, most hits filed as inhibitors; actives 0.93% (n = 400,000); AID 504847; note: potency is the fitted concentration of half-maximal effect; % is set by controls: 0 for no effect and ±100 for the full control effect
Target sequence (P11473 whole entry, looked up): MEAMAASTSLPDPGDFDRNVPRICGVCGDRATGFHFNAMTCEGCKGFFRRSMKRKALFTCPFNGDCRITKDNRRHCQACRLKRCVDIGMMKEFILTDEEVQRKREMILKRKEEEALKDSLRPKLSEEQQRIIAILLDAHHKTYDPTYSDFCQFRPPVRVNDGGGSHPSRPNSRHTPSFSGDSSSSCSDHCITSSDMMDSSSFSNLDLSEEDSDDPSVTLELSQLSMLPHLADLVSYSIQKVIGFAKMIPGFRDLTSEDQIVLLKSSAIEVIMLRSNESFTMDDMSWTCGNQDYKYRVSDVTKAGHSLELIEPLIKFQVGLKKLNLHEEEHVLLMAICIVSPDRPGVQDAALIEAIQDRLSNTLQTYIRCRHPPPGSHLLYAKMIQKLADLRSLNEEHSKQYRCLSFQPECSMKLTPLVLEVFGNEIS
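Measured by FP: displacement of SRC2-3 coactivator peptide from VDR by library compounds, following a two-hour ambient incubation.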
PLK1 PBD inh: blocks phosphopeptide binding to human PLK1 polo-box domain; P53350; AID 720504; actives 2.8% (n = 360,000); Plk1 PBD binding of FITC phosphopeptide, fluorescence polarization; Potency, µM, inactives show max response, negative = inhibition, most hits filed as inhibitors; note: potency is the fitted concentration of half-maximal effect; series mostly up to about 57 µM; % is set by controls: 0 for no effect and ±100 for the full control effect; nearly all actives have a fitted effect of over 65% in size
MBNL1-CUG inh: MBNL1-poly(CUG) RNA binding inhibition. TR-FRET MBNL1-His/biotin-(CUG)12 binding, 665/545 ratio. actives 0.036% (n = 280,000). AID 2675. Potency, µM (series often up to 57.5 µM), for inactives: at the highest dose activity change, negative = inhibition, hits mostly inhibitors; active = well fitted inhibition curve with a large enough effect in the signal ratio, with a control signal flat, not every such curve was filed as active; inconclusive = small, poorly fitted or top-dose-only effect, or effect the other way, or a change in a side signal; inactive = no such curve, though single readings can be large or run the other way; the % refers to the signal ratio; note: potency is the fitted concentration of half-maximal effect; % is set by controls: 0 for no effect and ±100 for the full control effect
Target sequence (Q9NR56 whole entry, looked up): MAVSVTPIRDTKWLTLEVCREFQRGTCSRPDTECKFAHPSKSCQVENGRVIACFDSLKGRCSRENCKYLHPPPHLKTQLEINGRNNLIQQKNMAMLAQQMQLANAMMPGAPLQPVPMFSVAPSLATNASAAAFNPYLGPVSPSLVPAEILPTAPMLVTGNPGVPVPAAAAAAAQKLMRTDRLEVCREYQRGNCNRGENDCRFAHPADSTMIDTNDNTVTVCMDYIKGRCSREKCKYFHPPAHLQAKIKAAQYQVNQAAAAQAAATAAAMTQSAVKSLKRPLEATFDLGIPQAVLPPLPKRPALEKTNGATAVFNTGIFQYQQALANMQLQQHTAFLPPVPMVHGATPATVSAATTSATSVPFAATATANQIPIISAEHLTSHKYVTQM
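His-tagged MBNL1 binding to biotinylated (CUG)12 RNA was measured by TR-FRET using terbium anti-His antibody (0.055 ng/ul final) and streptavidin-XL665 (5 nM final). Compounds were titrated 92 nM to 58 uM; 60 min at room temperature.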
CBFb-RUNX1 inh: blocks binding between human CBF-beta and RUNX1; AlphaScreen CBFb-His/RUNX1-biotin binding, biochemical; AID 1477; 230,000 tested, under 10 active; Q01196+Q13951; Potency, µM (titrated, usually from 59.8 µM), inactives show at the top dose activity, negative = inhibition, usual class: inhibitors; note: % of control where 0% means no effect
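CBF-beta (His) and RUNX1 (biotin), 30 nM each; 20 min preassociation; + compound, 15 min; + beads 50 ng each (Ni, streptavidin), 90 min; RT; AlphaScreen read.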
KCNH2 3.1 inh: inhibitors of human KCNH2 3.1 potassium channel isoform | U2OS KCNH2 3.1, thallium flux FluxOr; hits give low values | activity change, % (tested at about 1.8 µM) | actives 0.95% (n = 340,000) | AID 720553;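 active = maximum activity change below -70%; inconclusive = maximum activity change from -70% to -50%; inactive = maximum activity change above -50%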;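 note: thallium influx rate constant from kinetic fluorescence after stimulation buffer; % is set by controls: 0 for no effect and ±100 for the full control effect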
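Virally transduced U2OS (3.1 isoform, 4 h infection in dark at RT) → overnight 37 C → FluxOr + Red40 in HBSS/HEPES, 45 min → stimulation buffer, 2 min kinetic read → rate constant vs DMSO controls.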
hERG WT inh: blocks the wildtype human KCNH2 potassium channel | U2OS, BacMam KCNH2, thallium flux FluxOr; hits give low values | activity change, % at 1.84 µM | actives 0.37% (n = 340,000) | AID 720551;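 active = maximum activity change below -70%; inconclusive = maximum activity change between -70% and -50%; inactive = maximum activity change above -50%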; note: % is set by controls: 0 for no effect and ±100 for the full control effect
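U2OS cells transduced with wild-type KCNH2 virus are loaded with FluxOr dye for 45 min, and thallium flux is measured in kinetic reads before and after stimulation buffer. Rate constants are normalized to DMSO controls.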
* marks the source's active call; other numbers are inactive results; i = inactive; ? = inconclusive; nt = no result shown. Unless noted, calls come from the whole dose curve; as a rule, active = well fitted curve in the direction sought with a large enough effect; inconclusive = small, poorly fitted or top-dose-only effect, or another doubt; inactive = no such curve, though single readings can be large; an effect the other way counts as inactive or inconclusive.

SMILES | VDR inh | PLK1 PBD inh | MBNL1-CUG inh | CBFb-RUNX1 inh | KCNH2 3.1 inh | hERG WT inh
Cc1c(-c2ccc(Cl)cc2)c(=O)oc2c(CN3CCN(C)CC3)c(O)ccc12 | 22.7% | nt | nt | nt | nt | nt
Cc1ccc(/C=C2\SC(=S)N(NS(=O)(=O)c3ccc(C)cc3)C2=O)cc1 | 8.5% | 26.7µM* | -9.3% | nt | 22.3 | -1.2
COC(=O)C1C2CC3c4[nH]c5cc(OC)ccc5c4CCN3CC2CC(OC)C1OC (stereo unspecified) | -3.6% | nt | nt | nt | nt | nt
O=C(CSc1nc2nc(-c3cccs3)cc(C(F)(F)F)c2c(=O)[nH]1)Nc1ccc(F)c(F)c1 | -5.4% | 7.52µM* | 21.7% | -19.0% | 19.7 | -5.8
Cn1c(=O)oc2cc(S(=O)(=O)NCCC(=O)Nc3ccc(F)c(Cl)c3)ccc21 | 5.6% | nt | nt | nt | nt | nt
COc1cc(SC)ccc1C(=O)N1CCN(c2ccccc2OC)CC1 | -10.6% | -15.1% | -9.5% | 0.3% | -20.6 | i
O=C(CCCn1c(=O)c2cccn2c2ccccc21)Nc1cc(C(F)(F)F)ccc1Cl | -2.9% | nt | nt | nt | nt | nt
COc1ccc(C)cc1NC(=O)C(CCSC)NS(=O)(=O)c1ccc2c(c1)oc(=O)n2C (stereo unspecified) | 7.1% | nt | nt | nt | nt | nt
O=[N+]([O-])c1ccc(O)c2cccnc12 | 6.0% | -2.4% | ? | -12.3% | 8.5 | 1.6
CCOC(=O)c1cccc(NC(=O)CCc2c(C)nc3cc(-c4ccc(Cl)cc4)nn3c2C)c1 | -6.0% | nt | nt | nt | nt | nt
Cc1cc(C)c(-c2csc(Cc3nc(-c4cc5ccccc5oc4=O)cs3)n2)cc1C | ? | 26.7µM* | nt | -11.1% | 6.5 | 0.9
O=C(CSc1nnc(-c2cccc(Br)c2)o1)NCC1CCCO1 (stereo unspecified) | nt | -9.0% | nt | nt | -174.1* | -218.5*
Clc1ccccc1Cn1nnc2c(N3CCCC3)ncnc21 | -6.2% | -1.6% | 3.3% | 3.5% | -1.5 | 12.8
O=S1(=O)[C@H]2C[C@@H]3C=C[C@@]2(CN1Cc1ccc(F)cc1)O3 | ? | 23.8µM* | -2.8% | nt | -25.2 | -2.2
Cc1c(OCC(=O)NC(Cc2ccc(Cl)cc2)C(=O)O)ccc2c(-c3ccccc3)cc(=O)oc12 (stereo unspecified) | -10.9% | 67µM* | 1.5% | nt | -9.8 | 4.2
CCN(Cc1nc2cc(Cl)ccc2c(=O)[nH]1)C(=O)c1nn(C)c(=O)c2ccccc12 | 7.9% | 0.2% | nt | nt | 7.5 | 15.9
Cc1ccccc1NC(=O)Nc1ccccc1C(=O)NCc1ccccc1 | 20.8% | -2.8% | -2.9% | 6.8% | -21.4 | 17.1
Cc1ccc(/C=C2\SC(=S)N(/N=C/c3cc([N+](=O)[O-])ccc3O)C2=O)o1 | ? | 11.9µM* | ? | 1.3% | -20.5 | -4.4
Cc1cc(C)nc(/N=C2\NC(=O)CC(C(=O)O)N2c2ccc(C)c(C)c2)n1 (stereo unspecified) | 50.1µM* | 23.8µM* | -7.8% | 3.9% | 23.3 | -4.2
Cn1ncc([N+](=O)[O-])c1C(=O)Nc1ccc(-c2nc3ccccc3[nH]2)cc1 | -7.2% | -0.1% | 33.7% | -0.7% | -4.0 | -8.6
Cc1ccc2c(c1)c1c(c(=O)n(-c3cccc(Cl)c3)c(=O)n1CC(=O)NCCC1=CCCCC1)n2C | 13.6% | nt | nt | nt | nt | nt
CC1=CSC2=NS(=O)(=O)CCN12 | -26.5% | 23.8µM* | -8.1% | 9.6% | -1.2 | -16.7
COc1ccc(CC(=O)NCC(c2ccc(N(C)C)cc2)N2CCOCC2)cc1OC (stereo unspecified) | 1.9% | nt | nt | nt | nt | nt
COc1cc(OC)c2c(c1)C(=O)c1cc(OC)cc(OC)c1C2=O | -3.3% | -1.6% | ? | -1.7% | -13.7 | -24.7
Clc1cccc(Cl)c1C1Nc2cccc3cccc(c23)N1 | 12.7% | -7.3% | 4.1% | nt | -96.6* | -5.7
SMILES | VDR inh | PLK1 PBD inh | MBNL1-CUG inh | CBFb-RUNX1 inh | KCNH2 3.1 inh | hERG WT inh
Cc1noc(C)c1-c1nc(N(C)Cc2ccco2)c2ccccc2n1 | 28.2µM* | nt | nt | nt | nt | nt
CC(C)c1ccc(C2CC(=O)N3CN(C)CSC3=C2C#N)cc1 (stereo unspecified) | ? | 4.74µM* | -1.2% | -6.5% | -7.6 | 10.9
CCCCCOc1ccc(C(O)C(CN2CCOCC2)c2ccccc2)cc1 (stereo unspecified) | -16.7% | 26.7µM* | -2.4% | nt | -5.0 | 31.0
NS(=O)(=O)c1ccc(NC(=O)CSC2CCCCC2)cc1 | ? | 29.9µM* | -2.0% | 3.1% | -29.7 | -0.3
CCCCCCCn1c(=N)n(CC(O)c2ccco2)c2ccccc21 (stereo unspecified) | 48.2% | -4.8% | -2.0% | -2.9% | -106.1* | -38.4
CCN(C(=O)C(NS(=O)(=O)c1cccc2nsnc12)c1ccccc1)c1ccccc1 (stereo unspecified) | -5.1% | nt | nt | nt | nt | nt
Cc1ccc(NCCC(=O)c2cccc([N+](=O)[O-])c2)c(C)c1 | -12.8% | ? | 31.5% | ? | ? | -5.3
COc1ccc(-c2cnc3nc(/N=C/N(C)C)nn3c2/N=C/N(C)C)cc1 | -25.7% | 23.8µM* | 4.9% | -13.3% | 9.5 | -1.7
COc1ccc(S(=O)(=O)NCCc2cn3nc(C)c(C)nc3n2)cc1 | -4.6% | -5.3% | ? | nt | 20.8 | -6.1
CCCCNc1c(-c2ccc(SC(C)CC)c(OC)c2)nc2ccc(Cl)cn12 (stereo unspecified) | 0.5% | 2.1% | nt | nt | -4.9 | -238.1*
CC(c1ccccc1)N1C(=O)/C(=C/c2ccncc2)SC1=S (stereo unspecified) | 44.7µM* | -26.7% | -6.6% | -14.6% | 18.3 | -38.1
O=C(CSc1ccc(-c2ccco2)nn1)NCc1ccc(F)cc1 | -13.2% | -16.4% | 7.9% | -5.8% | -0.5 | 4.5
O=C1NC(=S)S/C1=C\c1ccc(SCc2ccco2)o1 | 44.7µM* | 2.99µM* | ? | nt | -1.2 | 8.4
CCCCCn1c(=N)n(CC(O)COc2cccc(C)c2)c2ccccc21 (stereo unspecified) | -6.7% | nt | nt | nt | nt | nt
CC(C)Sc1ncc(Cl)c(C(=O)Nc2nnc(C(C)C)s2)n1 | 3.3% | nt | nt | nt | nt | nt
CC(C)(C)NC(=O)C(c1c[nH]c2ccccc12)N(C(=O)Cn1nnc(-c2ccc(F)cc2)n1)c1cccc(O)c1 (stereo unspecified) | ? | 26.7µM* | -3.8% | 12.7% | -17.5 | -10.4
CCCCCCc1cc2cc(C(N)=O)c(=N)oc2cc1O | nt | nt | 59.4% | 1.9% | nt | nt
Cc1cc(=O)n2nc(N(C)CC(=O)NCc3ccccc3C)sc2n1 | 14.8% | nt | nt | nt | nt | nt
O=C(Nc1ccnn1C1CCN(CC2CC=CCC2)CC1)c1ccccc1Cl (stereo unspecified) | -0.1% | -14.3% | -4.4% | nt | -78.7* | 23.4
CC(C(=O)Nc1ccc(O)cc1)c1cccc(C(=O)c2ccccc2)c1 (stereo unspecified) | -15.4% | 11.9µM* | -3.5% | -7.7% | 0.6 | -11.8
c1ccc(-c2[nH]ncc2-c2ccnc3ccccc23)nc1 | -5.8% | nt | nt | ? | nt | nt
CC(C)CCNC(=O)c1cc(-c2ccco2)nc2ccccc12 | -2.1% | -9.9% | 17.8% | 7.4% | 10.6 | -5.5
CC1(C)CC(=O)C(C(=O)/C=C/NCCc2ccccc2)C(=O)C1 | 3.4% | -3.4% | 5.7% | 3.8% | 8.9 | 2.4
CCCc1c(C)nc2ccccc2c1SCCC#N | -25.5% | 21.2µM* | -4.1% | -10.5% | -0.7 | -11.7

Compound activity deposited in PubChem by National Center for Advancing Translational Sciences (NCATS).
